High-throughput results as filed in PubChem.
HSF1 activator: HSF-1 activators, primary screen, NIH3T3-HGL cells, MG132 stress, luminescence, single point; NIH3T3-HGL HSF-1 luciferase reporter, 8 h; 100% = twice DMSO control signal; activation, % at 9 µM; hit rate 1.7% among 300,000; AID 504408, 2011;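 active = mean replicate activation of at least 50% with a set share of replicates each reaching 50%; inconclusive = only one of those two conditions met; inactive = mean below 50% and too few replicates reaching it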;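 note: 0% = median of the neutral control wells and 100% = twice that signal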
esBAF inh: Bmi1 luciferase reporter increase in mESCs, primary screen, esBAF inhibitor project, mouse ES cells, Bmi1 luciferase knock-in, single point; 24 h; 100% = twice the neutral-well signal; reporter increase, % at 12.5 µM; hit rate 2% among 350,000; AID 602393, 2012; in the data active = activation above about 40%; inconclusive = no clear call, values can overlap the other calls;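 note: 0% = median of the plate's neutral control wells and 100% = double that signal; a rise in the Bmi1 reporter signal indicates esBAF inhibition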
Vif inh: HIV Vif self-association inhibitors, primary screen, imaging, HEK293T, single point. hit rate 0.35% among 340,000. inhibition, % at 7.49 µM. HEK293T cells, Vif self-association by quenched fluorescence, 24 h. AID 602346, 2012; in the data active = inhibition above about 50%, passing the limit was not always enough; inconclusive = no clear call, values can overlap the other calls; inactive = below about 31%
HSF1 inhib: HSF1 inhibitors in luciferase reporter cells, primary screen, cell-based, NIH3T3, luminescence | activity change, negative = inhibition, % at 7.5 µM (by protocol) | NIH3T3-HGL HSE-luciferase, MG132-induced, luminescence 8 h; active compounds read low | hit rate 0.77% among 300,000 | AID 2098, 2009;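 active = more than half of replicate wells show activity change below -50%, luminescence cut by over half; inconclusive = some wells, but at most half, below -50%; inactive = no replicate well below -50%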;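 note: luciferase reports HSF-1 transcriptional activity via heat shock element; 0% = median of DMSO wells and -100% = zero luminescence signal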
An asterisk follows results filed as active; ? = inconclusive; / = not tested or not shown. Most compounds without a hit are left out; they make up all but 3.4% or so of the library.

SMILES	HSF1 activator	esBAF inh	Vif inh	HSF1 inhib
C[C@@H]1CN([C@H](C)CO)C(=O)Cc2cc(NC(=O)Nc3ccccc3)ccc2O[C@H]1CN(C)C	/	-3.8	/	/
O=C(CC1CCCC1)Nc1ccc2c(c1)CCC2	25.4	84.4*	5.8	21.2
O=C(O)/C=C/c1ccc(O)cc1	-10.3	-2.5	-4.2	3.2
CCCCCCOC(=O)c1ccc(OC(=O)c2cccnc2)cc1	58.4*	51.7*	/	30.7
CCCOc1ccc(N2CC(C(=O)NC(C)C)CC2=O)cc1 (stereo unspecified)	-69.0	-4.8	1.2	-59.6*
COc1cccc(NC(=O)C(=O)NCC2CCCN2S(=O)(=O)c2ccccc2)c1 (stereo unspecified)	56.4*	78.8*	-15.9	32.5
COc1ccc(C(=O)C[n+]2cc(Br)cc3ccccc32)cc1[N+](=O)[O-]	9.4	1.1	-3.5	3.7
Cc1cccc(N2C(=O)CSC2c2cccnc2)c1 (stereo unspecified)	0.8	-9.8	9.8	1.4
Cc1cccc(NC(=S)N/N=C/c2c[nH]c3ccccc23)c1	?	87.9*	23.8	24.3
COc1cccc(-c2cnc3c(c2)C(=O)N([C@H](C)CO)C[C@H](C)[C@H](CN(C)C)O3)c1	/	-0.9	/	/
Cc1ccc(C2=Nc3ccccc3NC(C)(c3ccc(C)o3)C2)o1 (stereo unspecified)	53.0*	13.4	-5.5	40.3
CC(C)(C)NC(=O)Nc1cccc(Cl)c1Cl	4.5	/	0.3	0.6
O=C(Nc1cc(Br)ccc1O)c1cc(-c2ccco2)on1	38.0	/	-18.6	20.4
O=C(/C=C/c1cccc([N+](=O)[O-])c1)c1ccco1	29.0	4.8	-4.1	5.2
O=C(COC(=O)C1(c2ccc(F)cc2)CCCC1)N1CCc2ccccc21	36.3	/	-6.6	13.7
Cc1cc(C)c2nc(N3CCN(C(=O)c4cccs4)CC3)sc2c1	4.1	/	9.1	-0.2
COc1ccc(NC(=O)N(C)C[C@@H]2OCc3ccccc3-c3ccccc3C(=O)N([C@H](C)CO)C[C@H]2C)cc1	/	7.4	/	/
CCOC(=O)COc1ccc(Br)cc1/C=C/c1[nH]c(=O)[nH]c(=O)c1[N+](=O)[O-]	85.0*	-0.5	-3.9	53.2
COc1ccccc1OCCCC(=O)Nc1nccs1	29.0	82.0*	-5.4	10.7
C[C@@H]1CN([C@H](C)CO)C(=O)c2ccccc2-c2ccccc2CO[C@@H]1CN(C)Cc1ccc(F)cc1	/	-1.4	/	/
N/C(=N/OC(=O)c1ccccc1Cl)c1ncc([N+](=O)[O-])s1	179.4*	/	2.4	132.9
O=C(N/N=C/c1cc([N+](=O)[O-])ccc1O)c1ccc(COc2ccc3c(c2)CCC3)o1	-0.9	-20.5	7.2	-8.0
COc1ccc(C(=O)NCCNc2ccccc2[N+](=O)[O-])cc1	-6.1	74.3*	5.1	5.5
O=C(COc1ccccc1Cl)Nc1ccccc1C(=O)N1CCCCC1	13.5	60.8*	-4.6	25.9
CN(C)c1ccc(NC(=O)c2ccc3nc[nH]c3c2)cc1	2.1	47.6*	4.0	4.8
SMILES	HSF1 activator	esBAF inh	Vif inh	HSF1 inhib
O=C(CCn1c(=O)oc2ccccc21)N1CCCCCC1	30.7	13.0	-1.0	13.4
O=c1[nH]c(N/N=C/c2cc3c(cc2[N+](=O)[O-])OCO3)nc2ccccc12	8.7	20.9	2.2	4.6
Cc1ccc(Cl)c(OCC(=O)Nc2ccc3c(c2)OCCO3)c1	5.1	85.8*	-11.4	11.0
CCCOc1ccc(N2CC(C(=O)Nc3ccccc3OC)CC2=O)cc1 (stereo unspecified)	-10.4	-3.2	8.2	-1.1
CCN(CC(=O)Nc1ccc2c(c1)OCCO2)C(=O)c1ccc(Cl)cc1Cl	19.1	71.0*	-4.3	23.8
O=c1oc(Nc2ccccc2Cl)nc2ccccc12	26.2	/	/	23.1
Nc1ccc(Sc2ccc([N+](=O)[O-])cc2)cc1	4.6	/	5.8	-4.9
COc1ccc(NC(=O)N2C[C@H](O)COC[C@@H]3O[C@@H](CC(=O)N4CCN(C)CC4)CC[C@H]32)cc1	/	5.6	/	/
CCc1ccc(S(=O)(=O)Nc2ccc(O)c3ccccc23)cc1	78.3*	-5.1	8.8	25.3
Cc1ccc(S(=O)(=O)Nc2ccc3c(c2)C(=O)N([C@H](C)CO)C[C@@H](C)[C@@H](CN(C)C(=O)c2ccncc2)OCCCC[C@@H](C)O3)cc1	/	-6.1	/	/
CCOC(=O)C1CCCN(CCC(=O)Nc2cc(OC)ccc2OC)C1 (stereo unspecified)	-61.6	-0.1	-3.3	-51.5*
Cc1nc(C)c(-c2csc(Nc3ccc(F)cc3)n2)s1	65.4*	/	-8.0	39.6
COc1cc(/C=C(\C#N)C(=O)Nc2cccc(C(=O)O)c2)ccc1OCc1ccc(Cl)cc1	112.8*	7.0	14.5	75.2
CO[C@@H]1CN(C)C(=O)c2ccc(NC(=O)c3ccccn3)cc2OC[C@@H](C)N(C(=O)C2CCC2)C[C@H]1C	/	1.6	/	/
Cc1cccc(NC(=O)c2cc(-c3cc(C)ccc3O)n[nH]2)c1	103.6*	12.4	10.0	55.2
CCCCNC(=O)CCC(=O)Nc1ccc2nc(N3CCOCC3)cc(C)c2c1	22.5	43.1*	-12.5	6.2
Cc1ccc(-n2c(C)cc(C(=O)NS(=O)(=O)c3ccc(C)cc3)c2C)cc1	2.4	/	1.1	-3.4
COc1ccc(CCNC(=O)c2ccc(CNS(=O)(=O)c3ccc(C(C)(C)C)cc3)cc2)cc1OC	10.7	/	-4.0	14.7
Cc1c(S(=O)(=O)Nc2ccc3c(c2)OCCO3)cnn1C	-10.2	/	-3.3	5.0
CN(C)CCN1C(=O)C2C(C(=O)Nc3cc(Cl)cc(Cl)c3)C3C=CC2(O3)C1C(=O)NC1CCCCC1 (stereo unspecified)	85.4*	/	-24.6	45.6
COc1cc(C)ccc1OCc1cc(C(=O)N(Cc2nccn2C)C(C)C)no1	57.9*	94.4*	-1.9	12.7
COc1ccc(NC(=O)N(C)C[C@H]2Oc3ccc(NC(=O)Nc4ccccc4)cc3CC(=O)N([C@@H](C)CO)C[C@H]2C)cc1	/	-0.5	/	/
C[C@@H]1CCCCO[C@H](CN(C)S(=O)(=O)c2cn(C)cn2)[C@H](C)CN([C@@H](C)CO)C(=O)c2cc(NC(=O)Cc3ccccc3)ccc2O1	/	5.3	/	/
O=C1c2ccccc2NC(c2ccc(O)cc2)N1/N=C/c1ccc(O)cc1 (stereo unspecified)	70.1*	/	6.8	28.5
C[C@@H]1CN([C@H](C)CO)C(=O)c2cc(NC(=O)Nc3ccc4c(c3)OCO4)ccc2O[C@@H](C)CCCCO[C@H]1CN(C)S(=O)(=O)c1cn(C)cn1	/	58.5*	/	/
O=C(N/N=C/c1ccc(Br)s1)c1c[nH]c2ccccc12	56.2*	/	0.6	33.4
O=[N+]([O-])c1ccc(/C=C2\CCC(C3=CCCC3)=C2N2CCOCC2)cc1	60.8*	/	1.2	39.1
C[C@@H]1CN([C@@H](C)CO)C(=O)c2cc(C#Cc3cccnc3)cnc2O[C@@H]1CN(C)Cc1ccncc1	/	2.5	/	/
Cc1c(/C(O)=C2/C(=O)C(=O)N(Cc3cccnc3)C2c2cccs2)cnn1-c1ccccc1 (stereo unspecified)	-67.9	46.1*	4.0	-64.1*
S=C(NCCC1=CCCCC1)Nc1ccc(Cl)cc1	12.5	64.4*	-17.8	17.1
